Experimental data: PubChem BioAssay (NCATS)
Results filed as inconclusive are left out. Values without a mark were called inactive. Active and inactive are the calls of the source. The call rests on the fitted dose curve; in most records, active means well fitted cell-killing curve with a large enough effect; inconclusive means small, poorly fitted or top-dose-only effect, or effect the other way; inactive means flat fitted curve, though single readings scatter. Non-standard residues stand in square brackets, D forms with d. Residues, ends and D or L forms follow the SMILES beside them. *: point of attachment. Sta = CC(C)C[C@H](N)[C@@H](O)CC(=O)O; Isovaleryl = CC(C)CC(=O)*

System: JEG-3
Assay: Primary qHTS to identify gynecologic anti-cancer compounds using libraries of approved drugs and bioactive compounds (AID 1345084); further: nearly all actives have a fitted effect of over 55% in size
Conditions: Gynecologic cancer cell panel viability, ATPlite luminescence, 48 h; series mostly up to 57.5 µM; activity change, negative = cytotoxicity: at the top concentration
How it was run: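 Cells, 1,000 per well, plated 16 h, then exposed 48 h at 37 C to compounds. Viability by ATPlite luminescence after 15 min at room temperature.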
On the % scale 0 is the no-effect control and ±100 the full control effect.

SMILES | Potency | activity change, negative = cytotoxicity
CC(C)c1nc(CN(C)C(=O)N[C@H](C(=O)N[C@@H](Cc2ccccc2)C[C@H](O)[C@H](Cc2ccccc2)NC(=O)OCc2cncs2)C(C)C)cs1 | inactive | 
CC1(C)CCC(C)(C)c2cc(NC(=O)c3ccc(C(=O)O)cc3)ccc21 |  | 5.53%
Cc1nc2n(c(=O)c1CCN1CCC(c3noc4cc(F)ccc34)CC1)CCCC2 |  | 0.798%
Cc1cc2cc3c(C)cc(=O)oc3c(C)c2o1 |  | 0.689%
CCC(C)(Oc1ccc(C2(c3ccc(OC(C)(CC)C(=O)O)cc3)CCCCC2)cc1)C(=O)O (stereo not given) | inactive | 
Nc1ncn([C@H]2C[C@H](O)[C@@H](CO)O2)c(=O)n1 |  | -0.891%
CS(=O)(=O)OCCCCOS(C)(=O)=O |  | -0.694%
CC(C)CC(=O)N[C@H](C(=O)N[C@H](C(=O)N[C@@H](CC(C)C)[C@@H](O)CC(=O)N[C@@H](C)C(=O)N[C@@H](CC(C)C)[C@@H](O)CC(=O)O)C(C)C)C(C)C (Isovaleryl-VV[Sta]A[Sta]-OH) |  | 15.6%
CC1=C(C(=O)O)N2C(=O)[C@@H](NC(=O)[C@H](N)C3=CCC=CC3)[C@H]2SC1 |  | 0.0359%
N=C(N=C(N)N)N1CCOCC1 |  | -7.29%
O=C(NCC1CCCCN1)c1cc(OCC(F)(F)F)ccc1OCC(F)(F)F (stereo not given) |  | -11.2%
CCC1=C(C)CN(C(=O)NCCc2ccc(S(=O)(=O)NC(=O)NC3CCC(C)CC3)cc2)C1=O (stereo not given) | inactive | 
NNc1nncc2ccccc12 |  | -2.49% [at 25.3 µM]
CN1C(C(=O)Nc2ccccn2)=C(O)c2sccc2S1(=O)=O |  | 1.29%
O=C(NOCC1CC1)c1ccc(F)c(F)c1Nc1ccc(I)cc1Cl |  | -10.2%
